Where “and” joins values, the source holds several entries; their conditions need not be identical. Equal values may be shown once. Records with an inconclusive call do not appear. Some compounds were tested as several samples or in several runs, with calls that do not always agree. Calls of active or inactive are those of the source. The calls were made as follows, unless noted: active = hit-call score of the fitted dose curve at least 0.9, where 1 is the maximum; inactive = score below 0.9.
Legend:
[1] = molecular target: Bile acid receptor (Homo sapiens) (UniProt Q96RI1); test: OT_FXR_FXRSRC1_1440: Odyssey Thera (OT) 24-hour HEK293T Protein-Complementation Assay for Farnesoid X receptor/SRC-1 Co-activator (AID 2283384; active = hit-call score of the fitted dose curve at least 0.9, where 1 is the maximum)
Bile acid receptor (Homo sapiens), sequence (Q96RI1 whole entry, looked up, the tested form may be a part): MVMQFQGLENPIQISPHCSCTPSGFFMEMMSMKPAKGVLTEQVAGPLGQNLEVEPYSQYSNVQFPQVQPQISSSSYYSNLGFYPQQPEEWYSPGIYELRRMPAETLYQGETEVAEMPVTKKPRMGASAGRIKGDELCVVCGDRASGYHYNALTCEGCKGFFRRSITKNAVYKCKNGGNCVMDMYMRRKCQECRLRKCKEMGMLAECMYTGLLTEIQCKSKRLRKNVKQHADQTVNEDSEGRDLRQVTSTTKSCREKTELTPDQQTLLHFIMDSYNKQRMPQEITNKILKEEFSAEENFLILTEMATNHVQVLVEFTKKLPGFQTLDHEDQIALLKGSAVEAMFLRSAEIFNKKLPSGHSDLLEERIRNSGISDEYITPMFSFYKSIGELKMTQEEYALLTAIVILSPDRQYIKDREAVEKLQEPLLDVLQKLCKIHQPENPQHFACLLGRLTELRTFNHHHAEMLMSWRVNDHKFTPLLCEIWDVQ
Procedure, shortened: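 Protein-fragment complementation: FXR and SRC-1 fused to reporter fragments that reassemble on interaction, read by fluorescence intensity. Human HEK293T cells measured 24 h post-dose; positive-direction fit versus DMSO.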

[2] = molecular target: Retinoic acid receptor RXR-alpha (Homo sapiens) (UniProt P19793); test: OT_NURR1_NURR1RXRa_1440: Odyssey Thera (OT) 24-hour HEK293T Protein Complementation Assay for Nurr1/retinoid X receptor (RXR) (AID 2283386; active = hit-call score of the fitted dose curve at least 0.9, where 1 is the maximum)
Retinoic acid receptor RXR-alpha (Homo sapiens), sequence (P19793 whole entry, looked up, the tested form may be a part): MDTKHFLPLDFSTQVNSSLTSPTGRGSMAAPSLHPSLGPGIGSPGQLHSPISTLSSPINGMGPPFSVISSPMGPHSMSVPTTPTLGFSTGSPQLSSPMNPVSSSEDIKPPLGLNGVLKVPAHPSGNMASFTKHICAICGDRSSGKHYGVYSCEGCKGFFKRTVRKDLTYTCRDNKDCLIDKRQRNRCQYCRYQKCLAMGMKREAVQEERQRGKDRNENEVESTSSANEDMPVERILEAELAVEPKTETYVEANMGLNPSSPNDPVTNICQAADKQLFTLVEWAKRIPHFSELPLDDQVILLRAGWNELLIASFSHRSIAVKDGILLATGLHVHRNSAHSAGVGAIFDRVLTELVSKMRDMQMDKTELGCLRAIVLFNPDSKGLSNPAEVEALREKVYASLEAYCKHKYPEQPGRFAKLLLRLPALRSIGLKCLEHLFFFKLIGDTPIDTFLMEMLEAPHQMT
Procedure, shortened: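 Gain in fluorescence, fitted relative to DMSO, reflects Nurr1–RXRα association in HEK293T cells after 24 h dosing. Bait and prey are each linked to a reporter-protein fragment that reassembles on interaction.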

[3] = molecular target: Peroxisome proliferator-activated receptor gamma (Homo sapiens) (UniProt P37231); test: OT_PPARg_PPARgSRC1_0480: Odyssey Thera (OT) 8-hour Protein-Complementation Assay for Peroxisome Proliferator-activated Receptor Gamma / SRC-1 Co-activator (AID 2283387; active = hit-call score of the fitted dose curve at least 0.9, where 1 is the maximum;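 also: nuclear to cytoplasmic split Venus YFP fluorescence ratio reporting PPARg SRC-1 interaction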)
Peroxisome proliferator-activated receptor gamma (Homo sapiens), sequence (P37231 whole entry, looked up, the tested form may be a part): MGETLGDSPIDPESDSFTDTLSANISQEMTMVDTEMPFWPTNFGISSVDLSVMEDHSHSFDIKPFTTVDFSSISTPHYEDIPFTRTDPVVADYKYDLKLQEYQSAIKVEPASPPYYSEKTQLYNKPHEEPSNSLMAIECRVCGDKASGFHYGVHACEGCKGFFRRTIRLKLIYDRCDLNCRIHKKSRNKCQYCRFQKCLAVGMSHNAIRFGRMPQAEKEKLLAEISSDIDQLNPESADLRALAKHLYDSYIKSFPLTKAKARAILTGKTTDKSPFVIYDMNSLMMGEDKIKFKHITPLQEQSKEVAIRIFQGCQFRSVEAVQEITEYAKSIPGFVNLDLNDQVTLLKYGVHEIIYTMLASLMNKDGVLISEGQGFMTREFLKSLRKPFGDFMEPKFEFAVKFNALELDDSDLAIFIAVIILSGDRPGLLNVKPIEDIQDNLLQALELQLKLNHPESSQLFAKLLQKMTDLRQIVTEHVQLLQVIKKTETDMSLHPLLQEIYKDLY
Procedure, shortened: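 Protein-fragment complementation of split Venus YFP reports PPARg/SRC-1 interaction in HEK293T (transfected 48 h before treatment), exposed 8 h. Readout: N/C fluorescence ratio at 488 nm from imaging, Draq5 for segmentation, positive fit relative to DMSO.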

[4] = molecular target: Peroxisome proliferator-activated receptor gamma (Homo sapiens) (UniProt P37231); test: OT_PPARg_PPARgSRC1_1440: Odyssey Thera (OT) 24-hour Protein-Complementation Assay for Peroxisome Proliferator-activated Receptor Gamma/ SRC-1 Co-activator (AID 2283388; active = hit-call score of the fitted dose curve at least 0.9, where 1 is the maximum;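 also: nuclear to cytoplasmic ratio of reconstituted Venus YFP fluorescence in fixed imaged cells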)
Procedure, shortened: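 Readout is the 488 nm N/C fluorescence ratio from fixed, Draq5-stained HEK293T cells after 24 h compound exposure. Cells carried transiently transfected PPARg and SRC-1 fused to Venus fragments, transfected 48 h before treatment.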

[5] = CEETOX_H295R_11DCORT: CeeTox H295R High-throughput Steroidogenesis Assay for 11-Deoxycortisol (11DCORT) (AID 2283432); settings: actives raise or lower the signal;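 as to AC50: 11-deoxycortisol secreted into the medium measured by LC-MS/MS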
Procedure, shortened: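 Human adrenal H295R cells were prestimulated with 10 uM forskolin for 48 h, then exposed to test chemical (0.1% DMSO final) for 48 h. Medium 11-deoxycortisol was quantified by MTBE extraction and HPLC-MS/MS; bidirectional fitting relative to DMSO.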

[6] = CEETOX_H295R_OHPREG: CeeTox H295R High-throughput Steroidogenesis Assay for OH-Pregnenolone (OHPREG) (AID 2283434); settings: actives raise or lower the signal
Procedure, shortened: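 Readout: HPLC-MS/MS of 17alpha-hydroxypregnenolone in medium after 48 h chemical exposure of H295R cells pretreated with forskolin. Values fitted bidirectionally relative to DMSO; chemicals reducing viability to 20–70% were retested after 10-fold dilution.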

[7] = CEETOX_H295R_OHPROG: CeeTox H295R High-throughput Steroidogenesis Assay for OH-Progesterone (OHPROG) (AID 2283435); settings: actives raise or lower the signal;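 as to AC50: 17alpha-hydroxyprogesterone secreted into medium measured by HPLC-MS/MS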
Procedure, shortened: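 Medium steroid levels read by LC-MS/MS after 48 h chemical treatment (0.1% DMSO) of human adrenal H295R cells that had been forskolin-primed (10 uM, 48 h). Gain or loss fitted against DMSO; MTT cytotoxicity checked per well.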

[8] = CEETOX_H295R_CORTIC: CeeTox H295R High-throughput Steroidogenesis Assay for Corticosterone (CORTIC) (AID 2283437); settings: actives raise or lower the signal;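 also: corticosterone secreted into medium quantified by mass spectrometry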
Procedure, shortened: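 Steps: seed H295R, adhere overnight; 10 uM forskolin 48 h; replace with chemical (0.1% DMSO) 48 h; extract medium with MTBE; quantify corticosterone by HPLC-MS/MS; score bidirectionally vs DMSO.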

[9] = CEETOX_H295R_CORTISOL: CeeTox H295R High-throughput Steroidogenesis Assay for Cortisol (AID 2283438); settings: actives raise or lower the signal;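 also: cortisol secreted into medium quantified by LC-MS/MS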
Procedure, shortened: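 Cortisol measured by HPLC-MS/MS after MTBE extraction of medium from H295R cells exposed 48 h to chemical (0.1% DMSO), following 48 h prestimulation with 10 uM forskolin. Viability assessed by MTT in the same wells.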

[10] = CEETOX_H295R_DOC: CeeTox H295R High-throughput Steroidogenesis Assay for DOC (AID 2283439); settings: actives raise or lower the signal
Procedure, shortened: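 11-Deoxycorticosterone quantified in medium by MTBE extraction and HPLC-MS/MS after 48 h chemical exposure (0.1% DMSO) of forskolin-primed (10 uM, 48 h) H295R cells. Same-well MTT viability; data fitted bidirectionally against DMSO.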

[11] = CEETOX_H295R_ESTRADIOL: CeeTox H295R High-throughput Steroidogenesis Assay for Estradiol (AID 2283440); settings: actives raise or lower the signal;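 also: estradiol secreted into medium quantified by LC-MS/MS after dansyl derivatisation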
Procedure, shortened: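 Estradiol in spent medium measured by LC-MS/MS after dansyl chloride derivatisation. Forskolin-primed (10 uM, 48 h) human adrenal H295R cells received test chemical 48 h at 0.1% DMSO; concentrations lowered until MTT viability >/=70%.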

[12] = CEETOX_H295R_PROG: CeeTox H295R High-throughput Steroidogenesis Assay for Progesterone (PROG) (AID 2283442); settings: actives raise or lower the signal;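 as to AC50: human H295R adrenal cells primed with 10 µM forskolin before dosing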
Procedure, shortened: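 Progesterone secreted by human H295R cells was measured by LC-MS/MS following 48 h chemical exposure at 0.1% DMSO, preceded by 48 h forskolin (10 uM) stimulation. Same-well MTT viability; cytotoxic concentrations diluted 10- or 100-fold and retested.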

[13] = read-out: Fatty acid synthase (Homo sapiens) (UniProt P49327); test: LTEA_HepaRG_FASN: Life Technologies and Expression Analysis (LTEA) Assay for Fatty Acid Synthase (FASN) using HepaRG (AID 2283448); settings: mRNA level, 48 h; actives raise or lower the signal;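 as to AC50: differentiated human HepaRG liver cells in serum-free induction medium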
Procedure, shortened: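 FASN transcript measured by TaqMan qRT-PCR, normalised to three housekeeping genes, after 48 h chemical exposure of HepaRG cells. Eight-point half-log series from 100 uM in 0.5% DMSO, duplicates; gain or loss fitted against vehicle.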

[14] = read-out: Cyclin D2 (CCND2), CCND2 (gene 894); test: LTEA_HepaRG_CCND2: Life Technologies and Expression Analysis (LTEA) Assay for Cyclin D2 (CCND2) using HepaRG (AID 2283449); settings: mRNA level, 48 h; actives raise or lower the signal;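 also: CCND2 transcript measured by TaqMan qRT-PCR and normalised to three housekeeping genes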
Procedure, shortened: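 In this HepaRG study, an eight-point concentration series (max 100 uM, 0.5% DMSO) is applied for 48 h. CCND2 mRNA change is derived by qRT-PCR normalised to ACTB, GAPDH and POLR2A.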

[15] = read-out: Cyclin Dependent Kinase Inhibitor 1A (CDKN1A), CDKN1A (gene 1026); test: LTEA_HepaRG_CDKN1A: Life Technologies and Expression Analysis (LTEA) Assay for Cyclin Dependent Kinase Inhibitor 1A (CDKN1A) using HepaRG (AID 2283450); settings: mRNA level, 48 h; actives raise or lower the signal
Procedure, shortened: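 Expression quantified by Fluidigm qRT-PCR with ACTB, GAPDH and POLR2A normalization, fitted bidirectionally against 0.5% DMSO. Cells: HepaRG, plated 48 h then treated 48 h in serum-free induction medium, top concentration 100 uM with half-log dilutions.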

[16] = read-out: Cyclin D1 (CCND1), CCND1 (gene 595); test: LTEA_HepaRG_CCND1: Life Technologies and Expression Analysis (LTEA) Assay for Cyclin D1 (CCND1) using HepaRG (AID 2283451); settings: mRNA level, 48 h; actives raise or lower the signal
Procedure, shortened: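 Expression of CCND1 was quantified by qRT-PCR on Fluidigm arrays using ACTB, GAPDH and POLR2A as reference genes. HepaRG cultures, plated 48 h beforehand, were dosed for 48 h at up to 100 uM (half-log, 8 points) in 0.5% DMSO.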

[17] = read-out: catalase (CAT), CAT (gene 847); test: LTEA_HepaRG_CAT: Life Technologies and Expression Analysis (LTEA) Assay for catalase (CAT) using HepaRG (AID 2283452); settings: mRNA level, 48 h; actives raise or lower the signal
Procedure, shortened: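 Differentiated HepaRG cells in serum-free induction medium were dosed 48 h in duplicate, eight half-log concentrations from 100 uM in 0.5% DMSO. Transcript measured by TaqMan qRT-PCR, normalised to ACTB/GAPDH/POLR2A, fitted bidirectionally against DMSO.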

[18] = molecular target: Retinoic acid receptor RXR-alpha (Homo sapiens) (UniProt P19793); test: OT_NURR1_NURR1RXRa_0480: Odyssey Thera (OT) 8-hour HEK293T Protein Complementation Assay for Nurr1/retinoid X receptor (RXR) (AID 2283385; active = hit-call score of the fitted dose curve at least 0.9, where 1 is the maximum)
Procedure, shortened: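 Interaction of Nurr1 with RXRα read as reconstituted reporter fluorescence in a HEK293T fragment-complementation system, 8 h post-treatment; increase over DMSO baseline analysed.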

Measured: AC50

Fatty acid synthase (Homo sapiens), sequence (P49327 whole entry, looked up): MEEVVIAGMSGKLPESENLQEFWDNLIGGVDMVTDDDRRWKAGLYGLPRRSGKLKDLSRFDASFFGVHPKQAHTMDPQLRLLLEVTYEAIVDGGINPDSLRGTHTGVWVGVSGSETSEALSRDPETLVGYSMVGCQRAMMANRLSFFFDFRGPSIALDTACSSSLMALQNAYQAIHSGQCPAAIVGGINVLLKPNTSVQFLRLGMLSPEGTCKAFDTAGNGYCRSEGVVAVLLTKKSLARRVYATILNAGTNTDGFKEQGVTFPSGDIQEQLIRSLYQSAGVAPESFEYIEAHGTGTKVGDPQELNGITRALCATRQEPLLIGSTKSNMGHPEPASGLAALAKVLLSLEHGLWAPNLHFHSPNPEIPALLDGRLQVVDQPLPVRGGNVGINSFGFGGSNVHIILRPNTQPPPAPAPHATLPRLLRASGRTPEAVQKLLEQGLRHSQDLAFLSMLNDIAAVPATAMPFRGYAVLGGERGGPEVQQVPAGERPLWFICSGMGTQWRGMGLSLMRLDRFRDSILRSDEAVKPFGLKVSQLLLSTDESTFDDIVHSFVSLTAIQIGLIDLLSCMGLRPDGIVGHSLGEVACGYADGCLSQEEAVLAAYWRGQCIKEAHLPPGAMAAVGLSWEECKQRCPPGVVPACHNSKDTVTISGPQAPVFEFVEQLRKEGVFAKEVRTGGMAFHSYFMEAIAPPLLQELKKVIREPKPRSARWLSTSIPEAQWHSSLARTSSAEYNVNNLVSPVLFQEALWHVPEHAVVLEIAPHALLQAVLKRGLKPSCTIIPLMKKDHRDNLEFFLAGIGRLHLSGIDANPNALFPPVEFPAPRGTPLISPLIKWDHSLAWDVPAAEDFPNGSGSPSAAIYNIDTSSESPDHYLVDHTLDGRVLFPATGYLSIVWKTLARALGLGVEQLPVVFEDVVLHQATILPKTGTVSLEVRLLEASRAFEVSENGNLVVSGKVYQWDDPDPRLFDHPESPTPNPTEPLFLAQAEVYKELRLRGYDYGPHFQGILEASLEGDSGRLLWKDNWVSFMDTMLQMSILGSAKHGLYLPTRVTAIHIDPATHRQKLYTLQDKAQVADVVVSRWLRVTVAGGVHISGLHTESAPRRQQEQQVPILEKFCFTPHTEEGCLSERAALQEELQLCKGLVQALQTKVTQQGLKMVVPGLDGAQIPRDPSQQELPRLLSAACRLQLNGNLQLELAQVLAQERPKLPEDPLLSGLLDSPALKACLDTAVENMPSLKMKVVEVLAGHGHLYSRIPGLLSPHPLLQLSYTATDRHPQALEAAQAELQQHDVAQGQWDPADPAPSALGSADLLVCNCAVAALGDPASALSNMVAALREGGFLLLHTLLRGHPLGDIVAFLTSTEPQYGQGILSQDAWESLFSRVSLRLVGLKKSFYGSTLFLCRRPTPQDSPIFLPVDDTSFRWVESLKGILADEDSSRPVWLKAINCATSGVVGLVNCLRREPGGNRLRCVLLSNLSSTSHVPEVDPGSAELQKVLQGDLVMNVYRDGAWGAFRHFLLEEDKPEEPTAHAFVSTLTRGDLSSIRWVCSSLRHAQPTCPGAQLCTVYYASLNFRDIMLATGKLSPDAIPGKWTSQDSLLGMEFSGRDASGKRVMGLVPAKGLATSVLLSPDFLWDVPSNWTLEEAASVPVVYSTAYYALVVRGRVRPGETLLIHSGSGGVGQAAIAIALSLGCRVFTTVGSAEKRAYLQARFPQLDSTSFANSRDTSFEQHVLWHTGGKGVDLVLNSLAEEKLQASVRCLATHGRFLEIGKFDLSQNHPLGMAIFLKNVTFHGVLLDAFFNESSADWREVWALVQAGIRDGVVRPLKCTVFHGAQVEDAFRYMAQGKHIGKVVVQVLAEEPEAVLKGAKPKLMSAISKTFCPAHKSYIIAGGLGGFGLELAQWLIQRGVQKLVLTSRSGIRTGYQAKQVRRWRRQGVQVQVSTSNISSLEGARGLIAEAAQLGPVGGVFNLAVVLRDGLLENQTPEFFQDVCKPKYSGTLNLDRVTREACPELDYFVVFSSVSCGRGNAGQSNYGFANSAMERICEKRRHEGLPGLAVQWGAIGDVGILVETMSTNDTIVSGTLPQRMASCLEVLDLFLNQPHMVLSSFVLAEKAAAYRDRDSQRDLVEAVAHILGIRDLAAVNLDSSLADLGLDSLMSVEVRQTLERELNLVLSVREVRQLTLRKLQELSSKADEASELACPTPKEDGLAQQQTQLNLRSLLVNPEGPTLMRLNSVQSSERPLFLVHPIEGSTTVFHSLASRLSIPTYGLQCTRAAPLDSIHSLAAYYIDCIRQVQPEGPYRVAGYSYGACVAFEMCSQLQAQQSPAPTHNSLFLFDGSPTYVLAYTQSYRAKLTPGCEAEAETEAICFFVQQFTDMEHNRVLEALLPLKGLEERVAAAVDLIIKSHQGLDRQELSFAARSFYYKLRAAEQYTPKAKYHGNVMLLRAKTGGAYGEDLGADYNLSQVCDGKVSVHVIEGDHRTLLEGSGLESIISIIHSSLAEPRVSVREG

COc1nn(CSP(=S)(OC)OC)c(=O)s1
active: [7] 13.6 µM | [8] 33.1 µM | [10] 40.2 µM | [11] 11.5 µM | [12] 38.2 µM
not listed: [18]
inactive: all other assays above

CCc1ccc(C(=O)NN(C(=O)c2cc(C)cc(C)c2)C(C)(C)C)cc1
active: [1] 10.6 µM
inactive: all other assays above

CCC(C)Nc1c([N+](=O)[O-])cc(C(C)(C)C)cc1[N+](=O)[O-] (stereo not given)
active: [18] 84.6 µM and 73.7 µM | [2] 83.6 µM | [5] 74.6 µM | [6] 74.5 µM | [7] 71.7 µM | [9] 78.1 µM | [10] 87.1 µM | [12] 88.3 µM
inactive: [2] | [3] | [4] | [8] | [11] | [13] | [14] | [15] | [16] | [17]

Cc1[nH]c(=O)n(C(C)(C)C)c(=O)c1Cl
active: [13] 68.9 µM
inactive: [1] | [18] | [2] | [3] | [4] | [14] | [15] | [16] | [17]

O=C1c2ccccc2C(=O)N1SC(Cl)(Cl)Cl
not listed: [2] | [5] | [8] | [9] | [10] | [18]
inactive: all other assays above
